Experimental data reported in PubChem BioAssay AID504329 (Southern Research Specialized Biocontainment Screening …, 2011).
About 1,000 (0.29%) of roughly 340,000 compounds were called active. Not all results are given here. Results with a measured potency or affinity are listed apart. Unmarked numbers belong to inactive results. Rule as the data show it: inconclusive = inhibition above about 27% without an active follow-up result; inactive = below that.

Assay: H1N1 influenza NS1A inhibitors, functional cell based assay (AID 504329)
Settings: percent inhibition, at 12.5 µM, active compounds read high

Row | Compound | inhibition [%]
1 | COc1ccc(C(C(=O)NC2CCCC2)N(CCN(C)C)C(=O)c2snc(C(N)=O)c2N)cc1 (configuration not stated) | -6.89
2 | O=C(Cc1ncc(C(F)(F)F)cc1Cl)NC1CC1 | -2.28
3 | O=C(Cc1cccc(C(F)(F)F)c1)N1CCN(CC(=O)N2CCCC2)CC1 | -1.65
4 | CCCNC(=O)CN(c1cccc(F)c1)S(C)(=O)=O | -3.24
5 | COC(CNC(=O)CN1CCN(Cc2ccccc2F)C1=O)OC | -6.42
6 | COc1ccc(NC(=O)CN2CCN(CC(=O)Nc3ccc(F)cc3)CC2)c(OC)c1 | -6.91
7 | O=C(COC(=O)c1ccc(O)cc1)NCC1COc2ccccc2O1 (configuration not stated) | -6.24
8 | Cc1nn(CC(=O)NC(=O)c2ccccc2)c(C)c1[N+](=O)[O-] | -12.3
9 | COc1ccc(CC(=O)OC2CCCN(C)C2)cc1 (configuration not stated) | 2.07
10 | CC1NC(=O)NC1CCCCC(=O)O (configuration not stated) | 8.09
11 | Cc1c(F)cccc1NC(=O)CCC(=O)O | 22.1
12 | CCCCCC1NC(=O)NC1CCCCCC(=O)O (configuration not stated) | 0.19
13 | Cc1c(F)cccc1NC(=O)CSCC(=O)Nc1ccccc1 | -20.1
14 | O=C(CCCCCN1C(=O)c2ccccc2C1=O)Nc1ccc(F)cc1 | 15.1
15 | O=C(CCCCC(=O)Nc1ccc(F)cc1)Nc1ccc(F)cc1 | -8.93
16 | COc1ccc(NC(=S)NCCc2ccc(S(N)(=O)=O)cc2)c(OC)c1 | 0.63
17 | Cc1ccc(C)c(OCCn2cc(/C=C(\C#N)C(=O)NCC3CCCO3)c3ccccc32)c1 (configuration not stated) | 5.75
18 | O=C(COC(=O)Cc1ccc(Cl)cc1)Nc1ccc(OC(F)F)cc1 | -4.03
19 | COc1cc(CN2C(=S)NC(C)(C)CC2(C)O)cc(OC)c1 (configuration not stated) | -3.29
20 | Cc1cc(C)n(Cc2ccc(C(=O)Nc3cccc(Br)c3)o2)n1 | 26.6
21 | O=C1C(Cc2ccc(O)cc2)NC(=S)N1c1ccccc1 (configuration not stated) | 2.29
22 | O=C(C[n+]1ccc(C(=O)N/N=C/c2ccc(O)cc2)cc1)c1ccccc1 | 2.67
23 | O=C(N/N=C/C1C(c2ccccc2)C1(Cl)Cl)c1cccc(Br)c1 (configuration not stated) | -5.72
24 | O=C(N/N=C/c1coc2ccccc2c1=O)c1cc(Br)c(O)c(Br)c1 | -7.78
25 | C=CCN1C(=O)/C(=C\c2ccc(C)cc2)N=C1SCC(=O)NCCC | -5.98

Row | Compound | inhibition [%]
26 | C/C(=N\NC(=O)c1ccn(C)n1)c1cccc(NC(=O)c2ccncc2)c1 | 10.3
27 | COC(=O)C1=C(O)CSC1=Nc1ccc(C)cc1 | -6.3
28 | CCc1nn2cc(C(=O)c3ccccc3O)cnc2c1-c1ccc(F)cc1 | 14.5
29 | O=[N+]([O-])c1ccc(/C=C/c2ccc3cccc(O)c3n2)cc1 | -0.58
30 | O/N=C/c1ccc2cccc(O)c2n1 | 1.88
31 | CCOc1ccc(OCCC(=O)NNC(=O)c2ccccc2Cl)cc1 | -2.63
32 | CCN(CC)CCNC(=O)c1cc(Sc2nnc(C)s2)nc2ccccc12 | -9.1
33 | COc1cc2[nH]c(=O)n(Cc3ccc(C(=O)NCCCN4CCC(C)CC4)cc3)c(=O)c2cc1OC | 4.01
34 | COc1ccc(N(CC(=O)NCc2ccc(Cl)cc2)S(=O)(=O)c2c(C)noc2C)cc1 | 6.25
35 | OC(CNCC(c1ccc(Cl)cc1Cl)c1c[nH]c2ccccc12)c1ccccc1 (configuration not stated) | 5.5
36 | NCC(c1ccc(Cl)cc1Cl)c1c[nH]c2ccccc12 (configuration not stated) | 7.89
37 | CC[C@]12C(=O)N(C)C[C@H]([C@@H]3C(=O)N(Cc4ccccc4)C(=O)[C@@H]31)N2C(=O)c1ccc(Br)cc1 | 1.57
38 | Cc1ccc(NCc2nc3ccccc3n2C)c(C)c1 | 1.58
39 | CN(C)c1ccc(N=Nc2nc3ccccc3n2C)cc1 | -12.4
40 | Cn1c(N=Nc2ccccc2)nc2ccccc21 | 3.98
41 | Cc1ccc(CNc2nc3ccccc3n2C)cc1 | -2.51
42 | C=CCn1c(C(O)c2ccccc2)nc2ccccc21 (configuration not stated) | -2.4
43 | COC(=O)c1ccccc1NC(=O)c1cccc(NC(=O)C(C)C)c1 | -5.47
44 | Cc1ccc(Cl)c2c1NC(=O)C2(O)CC(=O)c1ccccc1O (configuration not stated) | 1.71
45 | Cc1nn(Cc2ccc(F)cc2)c(Cl)c1/C=N/NC(=O)c1cccnc1 | 3.93
46 | CCCCNC(=O)C1CCCN1S(=O)(=O)c1cccc2nsnc12 (configuration not stated) | -12.3
47 | O=c1c2c(-c3ccccc3)csc2ncn1/N=C/c1c2ccccc2cc2ccccc12 | 5.97
48 | CN(C)c1ccc(C=Nc2ccc(N(C)C)cc2)cc1 | 26.9
49 | Cc1ccc(C=Nc2ccc(N(C)C)cc2)o1 | 22.3
50 | CN1C(C(=O)NCCc2cccs2)CC2Cn3c(nc4cc5ccccc5cc43)C21 (configuration not stated) | 1.77

Row | Compound | inhibition [%]
51 | CSc1cccc(CN2CCN(CCc3ccccc3)C(CCO)C2)c1 (configuration not stated) | -1.46
52 | CN(CCO)c1cc(N2CCN(C(=O)c3ccco3)CC2)c2nonc2c1[N+](=O)[O-] | -1.02
53 | O=C(c1ccco1)N1CCN(C2=NS(=O)(=O)c3ccccc32)CC1 | -26.1
54 | O=C(c1cc(-c2ccccc2Cl)on1)N1CCN(C(=O)c2ccco2)CC1 | 9.97
55 | O=C(c1ccco1)N1CCN(CCCCN2C(=O)c3ccccc3C2=O)CC1 | -6.16
56 | COc1ccc(C)cc1-n1nnnc1SCc1csc(C)n1 | -0.01
57 | O=C(Cc1ccc2c(c1)OCCO2)Nc1cc(C(F)(F)F)ccc1N1CCOCC1 | -15.4
58 | O=C(CC(O)(CC(=O)OCc1ccccc1)C(=O)OCc1ccccc1)OCc1ccccc1 | 10.3
59 | O=C1/C(=C\c2cccc(O)c2O)SC(=S)N1Cc1ccccc1 | 11.5
60 | O=C1/C(=C/c2ccc(O)c([N+](=O)[O-])c2)SC(=S)N1Cc1ccccc1 | 8.28
61 | O=C(c1ccncc1)C12CN3CN(CN(C3)C1)C2 | -2.7
62 | COc1cc(/C=N\NC(=O)CN2CCOCC2)ccc1OCC(=O)Nc1ccc(C)c(C)c1 | 0.68
63 | C/C(=N\N1CCN(Cc2ccc(Cl)cc2)CC1)c1ccc([N+](=O)[O-])cc1 | 1.56
64 | CC(c1ccccn1)C(C)(O)C(C)c1ccccn1 (configuration not stated) | -2.07
65 | CC(O)(Cc1ccccn1)Cc1ccccn1 | 3.66
66 | COc1ccccc1N1CCN(Cc2cc3c(cc2Br)OCCO3)CC1 | 3.4
67 | COc1ccccc1N1CCN(Cc2cccc(OC)c2OC)CC1 | -12
68 | COc1ccccc1N1CCN(Cc2ccc(OC)c(OC)c2OC)CC1 | 0.22
69 | COc1ccccc1N1CCN(Cc2cccc(OC)c2O)CC1 | 0.66
70 | Cc1onc(COc2ccccc2O)c1Br | -2.44
71 | Cc1cccc(NC(=O)C2CCCN(S(=O)(=O)c3ccc4[nH]c(=O)ccc4c3)C2)n1 (configuration not stated) | 5.77
72 | CC(C)C(NC(=O)c1ccc(C(C)(C)C)cc1)C(=O)NC1=NCCS1 (configuration not stated) | 8.12
73 | c1cc(-c2ccncc2)ccn1 | -1.52
74 | CN(C)c1ccc(-c2cc(O)c3ncccc3c2)cc1 | 21.2
75 | Oc1cncc(-c2cccnc2)c1 | -6.57

Row | Compound | inhibition [%]
76 | c1cncc(-c2cnc3ccccc3c2)c1 | -4.39
77 | CC1(c2nnc(-c3ccc(Cl)cc3)o2)CC(c2c(Cl)cccc2Cl)=NO1 (configuration not stated) | -2.35
78 | Cc1ccc(NC(=S)NCc2ccccc2)c(C)c1 | -7.15
79 | O=C(Cc1ccccc1)Nc1cc(C(=O)c2ccccc2)ccc1N1CCOCC1 | -3.63
80 | COc1ccc(C(=O)NCCNc2nc3ccc(C)cc3cc2C#N)cc1 | -6.86
81 | CN(CC1CCCN(CCc2ccc(Cl)cc2)C1)C(=O)CC(F)(F)F (configuration not stated) | -8.18
82 | Cc1ccc(CNC(=O)C2CCC(=O)N(CCc3ccc(Cl)cc3)C2)s1 (configuration not stated) | -10
83 | COc1ccc(C(=O)NC(C)CCCC(C)(C)O)cc1OC1CCN(C(C)=O)CC1 (configuration not stated) | -0.26
84 | Clc1ccc(-c2noc(COc3ccccc3)n2)cc1 | -0.74
85 | C/C(=N/NC(=O)CNC(=O)c1ccccn1)c1ccc([N+](=O)[O-])cc1 | -5.71
86 | C/C(=N\NC(=O)C(c1ccccc1)c1ccccc1)c1ccccn1 | -11.5
87 | CCOc1ccc(C(=O)NCCN2CCCCC2)c(OCC)c1 | -19.7
88 | Cc1ccc(NC(=O)CN(C)C(=O)c2ccc(NS(=O)(=O)c3ccc4[nH]c(=O)[nH]c4c3)cc2)cc1 | 2.9
89 | O=C(COC(=O)C12CC3CC(CC(O)(C3)C1)C2)NC(=O)NCc1ccco1 | -3.4
90 | O=c1[nH]c(=S)[nH]c2scc(-c3ccc(Br)cc3)c12 | -20.7
91 | CCn1c(C)nc2cc(C(=O)N/N=C/c3cccc(OC)c3O)ccc21 | 5.9
92 | CCn1c(C)nc2cc(C(=O)N/N=C/c3cccc(O)c3O)ccc21 | 0.31
93 | O=C(O)c1cc(-c2cccc3ccccc23)nc2ccccc12 | -1.69
94 | O=C(O)c1cc(-c2ccccc2)nc2ccccc12 | 1.29
95 | COc1ccc(C(=O)N2CCN(c3ncccn3)CC2)cc1[N+](=O)[O-] | -14.3
96 | O=C(NC(=S)Nc1ccc2oc(-c3ccncc3)nc2c1)c1ccccc1F | 1.17
97 | O=C(N/N=C/c1c[nH]c2ccccc12)c1ccc(Cl)cc1 | 3.88
